This is part of a sample that, as a whole, favours compounds with a hit. Of some 79,000 tested, about 15% had one in any assay. Values without a mark were called inactive. Activity calls are given as the source filed them. Cut-off read from the data, not from the text of the source: active = growth inhibition above about 70%; inactive = the rest.
Assay: NCI Yeast Anticancer Drug Screen. Data for the rad50 strain (AID 155);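 note: 0% = growth of vehicle-only cultures of the same strain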
Settings: S. cerevisiae rad50 strain growth inhibition; at 50.0 µM; hits give high values
Outline: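 Vehicle-treated cultures provide the reference for the growth inhibition reported for compound-exposed, repair-deficient yeast.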

Question: For `O=S(Cc1cc2c(cc1Br)OCO2)c1ccccc1` (stereo not given), which growth inhibition is on record?
Answer: -27%

Question: Which growth inhibition does the source give for `CC1(C)C2CCC(C2)C1/C=C1/SC(=S)NC1=O` (stereo not given) here?
Answer: -6.2%

Question: Which growth inhibition does the source give for `Cc1cccc(NC(=O)CCl)c1C` here?
Answer: -18.1%

Question: For `CN1C(=O)C(=O)N(C)C(=O)C1=O`, which growth inhibition is on record?
Answer: 8.75%

Question: With `Cc1cccc(C)c1NC(=S)NC1CC(C)CC(C)(C)C1` (stereo not given) as the molecule, how does the growth inhibition read?
Answer: 41.2%

Question: For `COC(=O)C(C)n1c(C)csc1=S` (stereo not given), which growth inhibition is on record?
Answer: -0.15%

Question: For `COc1ccc2nc(Cl)sc2c1`, which growth inhibition is on record?
Answer: 32.4%

Question: With `CC(=O)NC(NC(C)=O)c1ccccc1` as the molecule, how does the growth inhibition read?
Answer: -16.6%

Question: With `CCOc1ccc(NC(=O)C(=O)C(/C(=N/N)C(=O)OC)c2nc3ccc([N+](=O)[O-])cc3[nH]c2=O)cc1` (stereo not given) as the molecule, how does the growth inhibition read?
Answer: 6.9%

Question: For `Cc1ccc(O)c(Cc2cc(C)cc(Cc3cc(C)ccc3O)c2O)c1`, which growth inhibition is on record?
Answer: 30.2%

Question: Which growth inhibition does the source give for `CCC(=O)Oc1ccc(C(OC(=O)CC)OC(=O)CC)cc1OC` here?
Answer: -9.1%

Question: Which growth inhibition does the source give for `Cc1ccc(C(C(=O)O)C(Cl)(Cl)Cl)cc1` (stereo not given) here?
Answer: 6.7%

Question: Which growth inhibition does the source give for `C[N+](C)(CC(=O)Nc1cc(C(F)(F)F)cc(C(F)(F)F)c1)CC(=O)Nc1ccc(Cl)c(C(F)(F)F)c1` here?
Answer: 99.5% (active)

Question: With `CC(=O)OC1C=CCC2C(=O)C3=C(C(=O)c4ccccc4C3=O)C(=O)C12` (stereo not given) as the molecule, how does the growth inhibition read?
Answer: 72.6% (active)

Question: For `CC(C)C(=O)c1ccccc1Cl`, which growth inhibition is on record?
Answer: 2.85%

Question: With `c1ccc(CCN=C2c3ccccc3-n3cccc32)nc1` as the molecule, how does the growth inhibition read?
Answer: 33.5%

Question: Which growth inhibition does the source give for `CC(NC(=O)NCCCl)C1CC1` (stereo not given) here?
Answer: -2.1%

Question: For `CCCC[n+]1cc(C(N)=O)cc2ccccc21`, which growth inhibition is on record?
Answer: -3.9%

Question: Which growth inhibition does the source give for `NC(N)=Nc1ccc(Sc2ccc(N=C(N)N)cc2)cc1` here?
Answer: -15.8%

Question: With `NC(=O)c1cc(OCc2ccccc2)nc2nc(Cl)nc(N)c12` as the molecule, how does the growth inhibition read?
Answer: -5.05%

Question: Which growth inhibition does the source give for `CN(C)C(=S)Oc1cc(Cl)c(Cl)cc1Cl` here?
Answer: 86.1% (active)

Question: For `CC1=NN2C(=O)C(c3ccccc3)SC2=NC(C)(C)C1` (stereo not given), which growth inhibition is on record?
Answer: 13.1%

Question: Which growth inhibition does the source give for `O=C(O)c1ccc(F)cc1F` here?
Answer: 6.25%

Question: For `CC(=O)Nc1ccc(S(=O)(=O)Nc2ccc([N+](=O)[O-])cc2)cc1`, which growth inhibition is on record?
Answer: -37.4%

Question: Which growth inhibition does the source give for `COc1cc(/C=N/N=C(\N)NO)cc(OC)c1OC` here?
Answer: -6.5%

Question: Which growth inhibition does the source give for `O=C(NO)c1ccc([N+](=O)[O-])cc1` here?
Answer: 58.2%

Question: Which growth inhibition does the source give for `O=C(Oc1cccc2ccccc12)c1cccnc1` here?
Answer: -1.45%

Question: Which growth inhibition does the source give for `CCCCCCCSCC(O)COC(c1ccccc1)(c1ccccc1)c1ccccc1` (stereo not given) here?
Answer: -17.5%

Question: With `COc1ccc(NC(=O)C(=O)C2CNC(=O)NC2=O)c(OC)c1` (stereo not given) as the molecule, how does the growth inhibition read?
Answer: -9.2%

Question: Which growth inhibition does the source give for `N#Cc1cccc(CC(O)(c2ccccc2)c2ccccc2)c1` here?
Answer: 19.6%

Question: With `CN(Cc1ccccc1)C(=O)Nc1ccc(F)c([N+](=O)[O-])c1` as the molecule, how does the growth inhibition read?
Answer: 7.95%

Question: Which growth inhibition does the source give for `CCCCCCCCCCCCCCCCCC(=O)OC(C(O)C=O)C(O)C(O)CO` (stereo not given) here?
Answer: 12.6%

Question: For `CCOC(=O)N1C2C=C(C)C(ON2C(=O)c2ccccc2)C2C(C)C(=O)N21` (stereo not given), which growth inhibition is on record?
Answer: -3.8%

Question: For `Cc1ccc(-c2cs/c(=N\N=C3/CSC(=O)N3Cc3ccccc3)n2-c2ccccc2)cc1`, which growth inhibition is on record?
Answer: 41.1%

Question: Which growth inhibition does the source give for `CCc1ccc(CC)c(OC)c1` here?
Answer: 16.6%

Question: With `O=C(O)CSc1n[nH]c(-c2ccccc2)n1` as the molecule, how does the growth inhibition read?
Answer: -14.2%

Question: With `Nc1cccc(OCc2nc(N)nc(N)c2-c2ccc(Cl)cc2)c1` as the molecule, how does the growth inhibition read?
Answer: -14%

Question: With `CC(=O)C(=C(c1ccccc1)c1ccccc1)c1ccccc1` as the molecule, how does the growth inhibition read?
Answer: -51.4%

Question: For `O=C(O)C1=C(C(=O)O)C2CCCC3C4CCCCC4N(N1)C23` (stereo not given), which growth inhibition is on record?
Answer: 20.1%

Question: For `Nc1ccccc1C(=O)Nc1ccccn1`, which growth inhibition is on record?
Answer: 4.05%

Reference: PubChem BioAssay (NCI)
